PriA SSB inh – inhibitors of Klebsiella pneumoniae PriA binding to SSB C-terminal tail | AlphaScreen SSBct-PriA binding, biotinylated peptide | inhibition, % at 33 µM | 430,000 compounds, 0.6% hits | AID 1272365; in the data active means inhibition mostly above about 37%, no sharp cut-off; inactive means mostly below about 20%;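 further: plate controls were negative control peptide for no effect and reference peptide for full effect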
BJeLR viability – kills HRASV12-expressing BJeLR cells; BJeLR (HRASV12) viability, CellTiter-Glo ATP luminescence, 48 h; 300,000 compounds, 0.17% hits; inhibition, % (no concentration beside the values); in the data active means inhibition above about 50%
SARS 3CLpro inh – SARS-CoV 3CLpro protease inhibition. P0C6X7. recombinant SARS-CoV 3CLpro, quenched FRET peptide cleavage. inhibition, % at 6 µM. 290,000 compounds, 0.14% hits; in the data active means inhibition above about 12%
An asterisk follows results filed as active; i = inactive; . = no result given; ! = not confirmed by another sample. Rows were chosen to be rich in hits. Some 0.78% of all compounds tested hit in one or more screens of this group.

SMILES	PriA SSB inh	BJeLR viability	SARS 3CLpro inh
O=C(O)CCSc1ccc([N+](=O)[O-])cc1[N+](=O)[O-]	-7.7	4.8	0.8
COc1ccc(-c2cc(-c3ccccc3)[n+](C)c(-c3ccccc3)c2)cc1	-13.1	9.8	-0.8
CC(C)(C)c1ccc(C(=O)N/C(=C/c2ccco2)C(=O)NCCCn2ccnc2)cc1	63.2*	.	.
O=C(Cn1ncccc1=O)N1CCN(c2ccc(-c3ccccn3)nn2)CC1	130.0*	.	.
N#Cc1c(N=Cc2ccccc2Br)oc(-c2ccccc2)c1-c1ccccc1	-3.0	.	.
O=C(NCc1ccccc1)C1CCN(c2cc(Sc3cccc(F)c3)ncn2)CC1	-13.0	.	.
C=CC1=C(C(=O)O)N2C(=O)[C@@H](NC(=O)C(=NOCC(=O)O)c3csc(N)n3)[C@H]2SC1	-4.8	.	.
Cc1nc(-c2cccnc2)sc1-c1ccc(SCC(=O)Nc2ccc3c(c2)OCCO3)nn1	-1.0	.	.
COCCNC(=O)Cc1ccc(NC(=O)COc2ccc(Cl)cc2Cl)cc1	-7.0	.	.
O=C(OCc1nc2ccccc2s1)c1cc(=O)c2ccccc2o1	4.0	.	.
Nc1ccccc1Nc1cc(-c2ccccc2)nn1-c1ccccc1	59.9*	3.0	-0.7
CC1(C)CC(=O)c2cc(-c3ccc(Br)cc3)n(-c3ccccc3F)c2C1	-6.0	.	.
COc1cnc(-c2ccccn2)nc1Sc1ccccc1Cl	83.0*	6.2	6.9
Nc1sc(-c2ccccc2)cc1C(=O)N/N=C/c1ccc(Cl)cc1	i	0.1	-2.8
CC1CCN(C2=C(NS(=O)(=O)c3ccccc3)C(=O)c3ccccc3C2=O)CC1	63.6*	5.6	7.0
CCC1N=C(SC)NC(C)=C1C(=O)c1ccccc1 (stereo unspecified)	-0.7	.	0.0
COc1ccc(Cn2ccnc2)cc1Br	-0.8	4.0	-5.0
CCCCOc1cccc(C2C(=C(O)c3ccc4c(c3)CC(C)O4)C(=O)C(=O)N2CCN2CCOCC2)c1 (stereo unspecified)	0.6	.	.
CCCN1CCCc2cc(CCNC(=O)C(=O)NCCc3ccccc3)ccc21	44.0	.	.
COc1ccc(-c2csc(NC(=O)CS(=O)(=O)c3ccccc3)n2)cc1	3.4	-3.5	.
CCc1cccc(CC)c1NC(=O)c1ccccc1Cl	-13.0	.	.
N#Cc1nc(-c2ccc(Cl)cc2)oc1N1CCCCC1	64.9*	-4.2	-1.8
COc1cc(C(=O)Oc2c(CN3CCOCC3)cc(Cl)c3cccnc23)cc(OC)c1OC	87.0*	17.6	0.5
CCN(CC)c1ccc(NC(=S)NC(=O)C2CCC2)cc1	55.2*	-10.1	-3.7
O=C(O)c1cccnc1SCc1ccc([N+](=O)[O-])cc1	-9.6	-2.2	1.0
SMILES	PriA SSB inh	BJeLR viability	SARS 3CLpro inh
O=S(=O)(Nc1ccc(Nc2ccc(-n3cccn3)nn2)cc1)c1cccc(Br)c1	28.0	.	.
O=C(Nc1ccc(F)cc1)Nc1ccc(CN2CCN(c3ccccn3)CC2)cc1	1.0	.	.
O=S(=O)(NCC(Nc1ccc(Cl)cc1)c1ccccc1)c1ccccc1 (stereo unspecified)	-5.1	16.9	1.7
COc1ccc(CC(=O)NNc2nc(N3CCOCC3)nc(N3CCOCC3)n2)cc1	-3.0	.	.
Cc1ccccc1N=C1NN=C(c2ccccc2F)CS1	39.2*	-4.2	3.9
O=C(Cc1csc(Nc2ccc(F)cc2)n1)NCCc1c[nH]c2ccccc12	8.0	.	.
CCN1CCCc2cc(CCNC(=O)C(=O)NCCN3CCOCC3)ccc21	48.0	.	.
O=C(Nc1nc(-c2cccs2)cs1)C1CCCCN1S(=O)(=O)c1cccs1 (stereo unspecified)	5.0	.	.
CCOc1ccc(CC(=O)N2CCN(c3ccc(N4CCOCC4)nn3)CC2)cc1OCC	54.5*	-0.8	3.4
O=C(Nc1nnc(-c2cc(Cl)sc2Cl)o1)c1ccc(F)cc1F	-7.0	.	.
O=C(CSCc1ccccc1)N1CC(Oc2nccs2)C1	-4.0	.	.
Cc1ccnc(NS(=O)(=O)c2ccc(NC(=O)COc3cccc4c3OC(C)(C)C4)cc2)n1	-15.0	.	.
COc1cc(OC)c2c(-c3ccccc3)cc(=O)oc2c1C(CCN1CCOCC1)c1ccc(N(C)C)cc1 (stereo unspecified)	38.9*	.	.
Cc1cccc(Nc2ccc(N3CCN(C(=O)COc4ccccc4)CC3)nn2)n1	6.0	.	.
CCCc1cc(=O)[nH]c(-n2nc(C)cc2NC(=O)C(=O)N2CCc3ccccc3C2)n1	6.0	.	.
COc1cn2c(cc1=O)C(=O)N(CCNC(=O)c1ccc(Cl)cc1Cl)CC2	-5.0	.	.
Cc1cccc(-n2c(SCC(=O)NCc3ccco3)nc3c([nH]c4ccccc43)c2=O)c1C	-12.0	.	.
N#Cc1nc(-c2ccccc2F)oc1N1CCCC1	2.3	19.3	-1.6
CC1CCN(C2=C(NS(=O)(=O)c3ccc(Br)cc3)C(=O)c3ccccc3C2=O)CC1	69.9*	8.0	5.4
CCN1CCCc2cc(CCNC(=O)C(=O)NCCOC)ccc21	68.0*	.	.
CC1CCCN(C2=C(NS(=O)(=O)c3ccc(Br)cc3)C(=O)c3ccccc3C2=O)C1 (stereo unspecified)	0.4	-0.3	4.2
CCOc1ccccc1NC(=O)CSc1nc(C)nc2c1c(=O)n(C)c(=O)n2C	-6.0	.	.
Cc1ccc(/C=N/c2sc3c(c2C#N)CCC3)s1	.	4.0	1.9
O=C(Nc1ccccc1F)N1CC(Oc2nc3c(Cl)cccc3s2)C1	9.0	.	.
CC(C)OC(=O)CSc1ccc([N+](=O)[O-])cc1[N+](=O)[O-]	59.0*	.	.
SMILES	PriA SSB inh	BJeLR viability	SARS 3CLpro inh
Cn1ccc(C(=O)Nc2nnc(-c3cc4ccccc4o3)o2)n1	8.0	.	.
CC1(C)OC(=O)C(=NNc2ccccc2[N+](=O)[O-])C(=O)O1	6.1	4.6	3.8
O=C(CC(NCc1cccnc1)C(=O)O)Nc1ccc2ccccc2c1 (stereo unspecified)	6.0	.	.
O=C(Oc1c(CN2CCOCC2)cc(Cl)c2cccnc12)c1ccccc1Cl	46.9*	29.6	1.6
Cc1ccc(S(=O)(=O)Nc2c(S(=O)(=O)c3ccccc3)c3nc4ccccc4nc3n2CCc2ccccc2)cc1	44.8	.	.
c1ccc(-c2nc3ccccc3[nH]2)nc1	-3.5	5.8	-4.8
C=CCn1c(=S)[nH]c2cc(C(=O)N3CCc4ccccc4C3)ccc2c1=O	4.0	.	.
O=[N+]([O-])c1ccc(N=Nc2ncc[nH]2)cc1	-6.3	74.2*	-2.0
Cc1ccc(-n2nc(-c3ccccc3)cc2Nc2ccccc2N)cc1	36.1	5.0	5.1
CN(C)S(=O)(=O)c1ccc(C(=O)NNc2nc3c(F)cccc3s2)cc1	24.0	.	.
CC(C)c1ccc(NC(=O)CSc2n[nH]c(=O)n2-c2cccnc2)cc1	-6.0	11.2	-1.2
CS(=O)(=O)c1ccc(NC(=O)C2CCCN2S(C)(=O)=O)cc1 (stereo unspecified)	-2.0	.	.
CC1=CC(=O)C=C(C)C1=NOS(=O)(=O)c1ccccc1	-21.4	82.1*	1.5
NCCCn1c(C(=O)c2cc(Cl)c(N)c(Cl)c2)c2ccccc2[n+]1[O-]	1.6	3.2	.
COc1ccc(-c2cnc(SCCNC(=O)c3ccccc3Br)[nH]2)cc1	22.0	.	.
CC(C)Sc1ccc(CC(=O)NCCC(O)c2ccccc2)cc1 (stereo unspecified)	-24.0	.	.
Cc1ccnc2c(=O)cc[nH]c12	104.0*	.	.
CN(Cc1ccc(F)cc1)S(=O)(=O)c1nnc(NC(=O)c2ccccc2)s1	-5.2	12.0	3.4
Cn1cccc1C(CNC(=O)c1ccc2ccccc2c1)N1CCCC1 (stereo unspecified)	22.0*	.	.
COc1ccc(OC)c2sc(N(CCCN3CCOCC3)C(=O)c3ccccc3SC)nc12	28.0*	.	.
COc1ccc(Cl)c2sc(N(Cc3ccccc3)C(=O)c3ccnn3C)nc12	-4.0	.	.
CCCN1CCCc2cc(CCNC(=O)c3ccccc3C)ccc21	59.0*	.	.
COc1cc2c(cc1OC)-c1c(OC)c(OC)cc3c1[C@H](C2)N(C)CC3	73.2*	-3.2	-4.6
Cc1cc(NCc2ccccc2)ncn1	-3.0	.	.
FC(F)(F)c1cnc(C(c2ccccc2)c2ncn[nH]2)c(Cl)c1 (stereo unspecified)	-5.2	6.5	-0.7
